# ChEMBL document CHEMBL4513216, “Probing the Open Global Health Chemical Diversity Library for Multistage-Active Starting Points for Next-Generation Antimalarials” (ACS Infect Dis, 2020)
# The whole screen tested about 65,000 compounds, of which about 2,100 (3.2%) showed an effect of 50% or more. The median lay at about -52%. The list comes from a sample in which strong results are over-represented; it also holds similar structures and randomly drawn compounds.
# Test system: Plasmodium falciparum
# Test: Screen against P. falciparum Asexual Blood Stage (ABS), at 5uM
# Assay type: functional, Dd2
# Settings: tested at 5 uM
row,Compound,INHIBITION
1,CNC(=O)c1cn2cc(-c3ccccc3Cl)n(CC=C(C)C)c(=O)c2n1,68.2%
2,O=C1C(NCc2nnc3n2CCCC3)CCN1c1ccccc1Cl (stereo not given),-35.2%
3,CCOc1ncccc1CNC(=O)c1c(C)oc(C)c1C,58.4%
4,CC(=O)Nc1ccc(-n2cncn2)c(F)c1,47.2%
5,COCCN1CCC(CNC(=O)C2(c3ccccc3)CCC2)C1 (stereo not given),-0.505%
6,CN1CCN(C2CCN(Cc3nnc(C(C)(C)C)o3)CC2)C1=O,-117%
7,O=C(CCN1C[C@H]2CC[C@@H]1C2)N1CCN(c2cccc(Cl)c2)C(=O)C1,-40%
8,O=C(c1csc(I)c1)N1CCc2c(ncn2C2CC2)C1,-41.85%
9,CCCN(CCC)c1ncc(S(=O)(=O)c2ccc(C)cc2)c(N)n1,14.8%
10,Cc1ccc(C(=O)NCc2ccnc(C3CCCOC3)n2)s1 (stereo not given),53.3%
11,Cc1ccc(N2CCCC(NCc3nnc(-c4ccco4)o3)C2)nn1 (stereo not given),50.3%
12,Cc1ccc(-c2cc(C(=O)NCCCc3csc(N)n3)[nH]n2)o1,22%
13,CC(C)=CCCC1(C)C=Cc2c(cc(C)n(CCC(=O)O)c2=O)O1 (stereo not given),-18.9%
14,CC[C@@H](C)[C@@H](N)C(=O)Nc1cccc(-c2cnc(N(C)C)nc2)c1,-60.2%
15,CC(OCC1CC1)C(=O)Nc1ncccc1I (stereo not given),-86.5%
16,CCC(NC(=O)COC)c1ccccc1OCC(=O)N1CCCC1 (stereo not given),-191%
17,Cc1ccc(OCC(=O)Nc2ccc(S(C)(=O)=O)cc2)cc1C,-89.1%
18,CC(C)C1CN(C(=O)c2cn3cc(Cl)cnc3n2)CCCN1CC1CC1 (stereo not given),-26.8%
19,CCS(=O)(=O)N1CCC(C(=O)NC(Cc2ccsc2)c2nccs2)CC1 (stereo not given),-83.8%
20,CCC(=O)N1CCC2(CC1)C(c1cccnc1)CC(=O)N2CCOC (stereo not given),-104%
21,OCCNc1nccc(-c2c[nH]nc2-c2ccncc2)n1,-56.1%
22,CCCC1CCCN(C(=O)Nc2ccc(F)c(C(N)=O)c2)CC1 (stereo not given),-46%
23,O=C1N[C@@H]2CCN(C(=O)C3CCCC3)[C@@H]2C(=O)N1c1ccc(F)cc1,56.1%
24,CC(C(=O)N1CCN(Cc2ccc(C#N)cc2)CC1)n1ccnc1 (stereo not given),-162%
25,Cc1ccc(C)n1-c1c(C(=O)NCC(C)N(C)C)cnn1C (stereo not given),-93.5%
26,Cc1cc(C)c2nc(CN3CCCC(c4cc[nH]n4)C3)cc(O)c2c1 (stereo not given),54.4%
27,CCC(CO)N(Cc1ccc(C(=O)O)cc1)Cc1ccsc1 (stereo not given),-74.7%
28,O=C(NCc1cnn2cccnc12)c1cccc(CC2CCNCC2)c1,66.1%

row,Compound,INHIBITION
1,Cc1cccc(CNc2cc(C3CCCNC3)ccn2)n1 (stereo not given),-46.7%
2,CCc1nnc(Nc2cccc(C3CCN(C)CC3)n2)s1,6.83%
3,O=C(C1CCC1)N1CCC(C2CCN(Cc3ccc(Cl)cc3)C2)CC1 (stereo not given),65.6%
4,COCC1CC2(CCN(Cc3ccc(C)o3)CC2)CN1C(C)C (stereo not given),34.5%
5,Cc1ccc(CN2C[C@@H]3CN(CC4CCOCC4)CCO[C@@H]3C2)s1,-95.1%
6,O=c1ccc2c([nH]1)CCC(NCc1ccc3c(c1)OCO3)C2 (stereo not given),-104%
7,COC(=O)c1cc(C(=O)N2CCCC(C)C2)n(-c2ccccc2)n1 (stereo not given),50.2%
8,Cc1ccc(N2C[C@@H]3CN(C(=O)c4ccccc4)CCO[C@@H]3C2)nn1,-12.5%
9,COc1c(CNCc2ccc(N(C)C)nc2)c(C(C)C)nn1C,-79%
10,Cc1cc(C(N)=O)c2c(Br)cccc2n1,-105%
11,NC(=O)C1(Cc2ccccc2-c2cncnc2)CCCNC1 (stereo not given),-114%
12,CCN1CCN2CCCN(S(=O)(=O)c3cccc(F)c3)C2C1=O (stereo not given),24.6%
13,CCC(NC(N)=O)c1ccccc1OCC(=O)N1CCCC1 (stereo not given),-37.9%
14,CC(C)Cc1noc(CN(C)c2ncccn2)n1,-64.8%
15,c1ccc(Cc2noc(CCNC3CCOC4(CCOCC4)C3)n2)cc1 (stereo not given),-43.3%
16,CCC(CNC(=O)c1ccccc1Br)N1CCc2ccccc2C1 (stereo not given),41.5%
17,O[C@H]1CCN(CC2CC2)[C@H]1Cc1ccncc1,-6.99%
18,O=C(c1ccco1)N1CCCC2(CCN(c3nncs3)C2)C1 (stereo not given),-157%
19,COc1ccc(CN2CCC(C(N)=O)C2)c(Br)c1OC (stereo not given),-93.4%
20,CCC1CCC(NCCN2CCOCC2)CC1 (stereo not given),5.69%
21,CCOCC1CN(C(=O)C2CCOCC2)Cc2cnn(C)c21 (stereo not given),-57.8%
22,c1ccc(CCN2CCCC(Cn3ccnc3)C2)cc1 (stereo not given),64.5%
23,Cc1nc(C2CCCN2CCCn2c(=O)oc3ccccc32)no1 (stereo not given),-44.1%
24,COCCN1CCN(C(=O)N2CCCC2)Cc2ccc(C)nc21,-114%
25,O=C(NCC(O)COc1ccccc1)Nc1nncs1 (stereo not given),-50.2%
26,Cc1ccccc1SCC(=O)NS(=O)(=O)c1ccc2c(c1)OCCO2,-14.4%
27,c1cc(C2CC2)n2cnc(C3CN(Cc4ccncc4)CCO3)c2c1 (stereo not given),-50%
